Records with an inconclusive call do not appear. The source made the active and inactive calls. Unless noted, calls come from the whole dose curve; as a rule, active = well fitted curve in the direction sought with a large enough effect; inconclusive = small, poorly fitted or top-dose-only effect, or another doubt; inactive = no such curve, though single readings can be large; an effect the other way counts as inactive or inconclusive. Residues, ends and D or L forms follow the SMILES beside them. *: point of attachment. Cbz = O=C(OCc1ccccc1)*
Experiments:
[1] = NS1 protein of Zika virus - qHTS assay to identify small molecule inhibitors in human HEK 293 cells (AID 1347053);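 note: plate controls were infected untreated cells for no effect and uninfected cells for full effect; nearly all actives have a fitted effect of over 55% in size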
Procedure, shortened: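 Following 20 h seeding, HEK 293 cells took compound, then 1 h later ZIKV MR766 (MOI = 0.5). Incubation ran 24 h at 37 C before TR-FRET detection of NS1; a drop in signal indicates inhibition.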

[2] = biological target: T1, Tyrosine-protein phosphatase non-receptor type substrate 1 (Homo sapiens) + Leukocyte surface antigen CD47 (Homo sapiens) (UniProt P78324+Q08722); assay: CD47-SIRPalpha protein protein interaction - LANCE assay qHTS validation (AID 1347057; active = well fitted curve in the direction sought with a large enough effect in the signal ratio, with a control signal flat, not every such curve was filed as active; the % refers to the signal ratio; note: 0% is about no effect)
Procedure, shortened: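 First, His-tagged CD47 and Eu-labelled anti-His antibody met the compound for 30 min; next, site-specifically biotinylated SIRPalpha was added for 30 min; finally streptavidin-APC was added before reading the TR-FRET ratio.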

[3] = biological target: T1, Tyrosine-protein phosphatase non-receptor type substrate 1 (Homo sapiens) + Leukocyte surface antigen CD47 (Homo sapiens); assay: CD47-SIRPalpha protein protein interaction - HTRF assay qHTS validation (AID 1347058; active = well fitted curve in the direction sought with a large enough effect in the signal ratio, not every such curve was filed as active; the % refers to the signal ratio;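 note: recombinant soluble extracellular CD47 with His tag and biotinylated SIRPalpha domains; 0% is about no effect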)
Procedure, shortened: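 TR-FRET read (Ch1/Ch2 ratio) of soluble extracellular CD47 and Avi-biotinylated SIRPalpha domains in PBS pH 7.4 with 0.05% IGEPAL; 7-point compound titration. Sequential 30 min room-temperature steps; non-biotinylated SIRPalpha as control inhibitor.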

[4] = biological target: T1, Tyrosine-protein phosphatase non-receptor type substrate 1 (Homo sapiens) + Leukocyte surface antigen CD47 (Homo sapiens); assay: CD47-SIRPalpha protein protein interaction - Alpha assay qHTS validation (AID 1347059);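 note: bead proximity luminescence from CD47 binding SIRPalpha after compound preincubation with SIRPalpha; % is set by controls: 0 for no effect and ±100 for the full control effect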
Procedure, shortened: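 Biotinylated Avi-tagged SIRPalpha (25 nM) preincubated 30 min with compound, then His-tagged CD47 (12.5 nM) added 30 min; AlphaScreen with Ni-NTA acceptor and streptavidin donor beads. PBS pH 7.4, 0.05% IGEPAL, room temperature; 7-point titrations.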

[5] = biological target: Parathyroid hormone/parathyroid hormone-related peptide receptor (Homo sapiens) (UniProt Q03431); assay: qHTS for PTHR1 Agonists: Optimization Screen against the NCGC LOPAC library (AID 1347079);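 note: GloSensor cAMP luminescence in HEK-293 GP2 cells expressing human PTHR1 with IBMX; 0% is about no effect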
Procedure, shortened: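 Compounds were tested across a qHTS titration. PTHR1-expressing GP2 cells report cAMP rises via GloSensor luminescence after 1 hr compound exposure at 37C with IBMX present.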

[6] = tested on: Zika virus NS2B-NS3 protease (unlinked); assay: Optimization of GU AMC qHTS for Zika virus inhibitors: Unlinked NS2B-NS3 protease assay (AID 1347151); note: nearly all actives have a fitted effect of over 80% in size; note: potency is the fitted concentration of half-maximal effect
Procedure, shortened: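 Noncovalent NS2B hydrophilic domain–NS3 protease complex (25 nM final) in 10 mM Tris-HCl pH 8.0, 0.01% Tween 20; AMC substrate, room temperature 15 min (~20% conversion); fluorescence change normalized, 4-parameter Hill fit.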

[7] = tested on: Zika virus NS2B-NS3 protease; assay: Primary screen GU AMC qHTS for Zika virus inhibitors (AID 1347154);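 note: 0% = no-inhibitor control and -100% = no-enzyme control; nearly all actives have a fitted effect of over 70% in size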
Procedure, shortened: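 Unlinked Zika NS2B hydrophilic domain–NS3 protease complex at 25 nM in 10 mM Tris-HCl pH 8.0, 0.01% Tween 20, with an AMC peptide substrate. Fluorescence change (340/450 nm) over 15 min at room temperature, normalized to controls, fitted to 4-parameter Hill.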

[8] = biological target: Lysine-specific demethylase 5B (Homo sapiens) (UniProt Q9UGL1); assay: Optimization screen for KDM5B Histone Demethylases FDH coupled qHTS against the LOPAC library (AID 1347166); details: KDM5B demethylation, FDH-coupled NADH fluorescence (FDH is formaldehyde dehydrogenase); at 57.5 µM (top of the series); note: 0% is about no effect
Procedure, shortened: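 KDM5BDeltaAP (200nM final) preincubated 10 min with compound, then 12.5uM H3K4Me3, 25uM a-ketoglutarate, ascorbate, Fe(II), NAD+ and FDH added; 50mM HEPES pH 7.5, 0.01% Tween-20. NADH fluorescence (340/450 nm) change over 30 min, room temperature.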

[9] = biological target: N-terminal Xaa-Pro-Lys N-methyltransferase 1 (Homo sapiens) (UniProt Q9BV86); assay: qHTS Assay for Inhibitors of N-terminal methyltransferase 1 (NTMT1): LOPAC validation of the NTMT1 SAHH-coupled ThioGlo3 Assay (AID 1347143);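 note: SAH from peptide methylation measured as thiol fluorescence via SAHH coupling and ThioGlo3; % is set by controls: 0 for no effect and ±100 for the full control effect; nearly all actives have a fitted effect of over 70% in size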
Procedure, shortened: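 Recombinant human NTMT1 (125nM) was pre-incubated 1 min at room temperature with compounds over a concentration range, then a mix of 100uM SAM, 10uM SAHH and 15uM ThioGlo3 (concentrations in added reagent) was added. ThioGlo3 fluorescence (ex 340/em 450nm) after 30 min was normalized to the initial reading.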

Furin (Homo sapiens) = Furin (Homo sapiens) (UniProt P09958); assay: Furin counterscreen qHTS for Zika virus inhibitors (AID 1347149); note: potency is the fitted concentration of half-maximal effect; nearly all actives have a fitted effect of over 70% in size
Procedure, shortened: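 Fluorogenic cleavage of BOC-RVRR-AMC (2 microM final, Km ~15 µM) was monitored (ex 340, em 450 nm) at 37C after 15 min RT preincubation of 5 nM furin with compounds in HEPES pH 7.0 buffer with CaCl2 and Triton X-100. Percent inhibition was fitted to a 4-parameter Hill curve.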

[10] = tested on: Zika virus NS2B-NS3 protease (linked construct); assay: Confirmatory screen NINDS AMC qHTS for Zika virus inhibitors (AID 1347152);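 note: AMC fluorescence gain from cleaved Bz-Nle-KRR-AMC substrate over 15 min; top concentration of the series differs between compounds; 0% = no-inhibitor control and -100% = no-enzyme control; nearly all actives have a fitted effect of over 70% in size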
Procedure, shortened: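 Linked NS2B-NS3 protease, 1 nM, in 10 mM Tris-HCl pH 8.0, 0.01% Tween 20; compounds preincubated 15 min at room temperature. Nle-KRR-AMC 10 microM (Km 18.3 µM); 15-min fluorescence change (340/450 nm) fitted to 4-parameter Hill.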

[11] = tested on: Zika virus NS2B-NS3 protease (unlinked complex); assay: Confirmatory screen GU AMC qHTS for Zika virus inhibitors (AID 1347153)
Procedure, shortened: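 Fluorescence change (ex 340/em 450 nm) over 15 min, ~20% substrate conversion, normalized to no-inhibitor and no-enzyme controls, then Hill-fitted. Unlinked protease at 25 nM; AMC peptide 10 µM.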

[12] = Confirmatory screen NINDS Rhodamine qHTS for Zika virus inhibitors (AID 1347161);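 note: purified Zika NS2B-NS3 protease with linked NS2B cofactor domain and Rhodamine110 peptide substrate; plate controls were no-inhibitor control for no effect and no-enzyme control for full effect; nearly all actives have a fitted effect of over 60% in size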
Procedure, shortened: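 Single-chain NS2B-NS3 protease, 25 nM, pH 8.0; compounds preincubated 15 min. Activity: Rhodamine110 release from 1.5 microM substrate over 15 min, room temperature, data fitted to 4-parameter Hill.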

[13] = Vero cells viability qHTS for Zika virus inhibitors (AID 1347167); note: % is set by controls: 0 for no effect and ±100 for the full control effect
Procedure, shortened: (§1)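 Cells seeded at 2.5 x 10^5 cells/mL in DMEM with 4% FBS and attached overnight at 37 degrees C, then exposed to compound for 24 to 48 hours. Viability read as ATP content by CellTiter Glo luminescence.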

[14] = HepG2 cells viability qHTS for Zika virus inhibitors (AID 1347168); note: % is set by controls: 0 for no effect and ±100 for the full control effect
Procedure, shortened: as §1

Lysine-specific demethylase 5B (Homo sapiens), sequence (Q9UGL1 whole entry, looked up): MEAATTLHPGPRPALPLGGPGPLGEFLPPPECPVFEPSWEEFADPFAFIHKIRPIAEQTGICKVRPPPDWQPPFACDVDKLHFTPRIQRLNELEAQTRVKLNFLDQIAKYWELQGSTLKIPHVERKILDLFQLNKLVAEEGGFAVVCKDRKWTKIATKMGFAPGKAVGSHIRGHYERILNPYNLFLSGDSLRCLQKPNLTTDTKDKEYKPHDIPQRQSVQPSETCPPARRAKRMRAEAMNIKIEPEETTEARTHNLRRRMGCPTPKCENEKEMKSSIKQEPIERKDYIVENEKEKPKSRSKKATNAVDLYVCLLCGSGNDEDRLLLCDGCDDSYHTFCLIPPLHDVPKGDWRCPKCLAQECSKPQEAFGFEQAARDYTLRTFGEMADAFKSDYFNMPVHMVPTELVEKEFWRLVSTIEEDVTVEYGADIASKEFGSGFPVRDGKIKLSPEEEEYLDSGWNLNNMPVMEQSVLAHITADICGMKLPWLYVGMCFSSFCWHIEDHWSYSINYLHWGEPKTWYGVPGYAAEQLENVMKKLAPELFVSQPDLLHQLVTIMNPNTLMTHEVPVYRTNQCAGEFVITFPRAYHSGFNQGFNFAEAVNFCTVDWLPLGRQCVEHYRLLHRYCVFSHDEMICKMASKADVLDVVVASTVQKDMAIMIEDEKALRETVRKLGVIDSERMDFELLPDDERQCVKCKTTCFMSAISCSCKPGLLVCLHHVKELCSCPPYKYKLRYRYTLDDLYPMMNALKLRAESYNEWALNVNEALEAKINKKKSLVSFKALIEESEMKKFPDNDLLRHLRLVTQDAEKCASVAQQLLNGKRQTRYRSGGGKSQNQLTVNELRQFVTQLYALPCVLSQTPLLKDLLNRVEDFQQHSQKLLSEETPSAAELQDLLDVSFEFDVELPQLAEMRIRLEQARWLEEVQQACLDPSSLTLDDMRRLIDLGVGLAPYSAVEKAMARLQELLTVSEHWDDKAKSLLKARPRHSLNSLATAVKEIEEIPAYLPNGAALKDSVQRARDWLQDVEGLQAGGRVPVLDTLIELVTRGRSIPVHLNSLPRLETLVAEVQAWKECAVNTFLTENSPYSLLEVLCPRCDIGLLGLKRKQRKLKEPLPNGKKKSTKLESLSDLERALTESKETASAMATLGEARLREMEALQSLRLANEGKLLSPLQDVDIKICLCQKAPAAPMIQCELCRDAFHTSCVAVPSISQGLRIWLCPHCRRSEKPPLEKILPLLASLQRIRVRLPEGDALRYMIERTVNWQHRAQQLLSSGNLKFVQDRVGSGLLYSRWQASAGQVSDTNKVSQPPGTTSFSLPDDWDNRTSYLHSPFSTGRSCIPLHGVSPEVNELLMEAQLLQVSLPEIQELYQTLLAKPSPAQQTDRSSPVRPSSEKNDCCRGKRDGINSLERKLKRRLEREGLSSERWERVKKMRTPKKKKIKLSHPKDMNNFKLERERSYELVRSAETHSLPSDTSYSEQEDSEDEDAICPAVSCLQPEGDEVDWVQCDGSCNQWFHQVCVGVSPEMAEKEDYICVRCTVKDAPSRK
T1 sequence (P78324 whole entry, looked up): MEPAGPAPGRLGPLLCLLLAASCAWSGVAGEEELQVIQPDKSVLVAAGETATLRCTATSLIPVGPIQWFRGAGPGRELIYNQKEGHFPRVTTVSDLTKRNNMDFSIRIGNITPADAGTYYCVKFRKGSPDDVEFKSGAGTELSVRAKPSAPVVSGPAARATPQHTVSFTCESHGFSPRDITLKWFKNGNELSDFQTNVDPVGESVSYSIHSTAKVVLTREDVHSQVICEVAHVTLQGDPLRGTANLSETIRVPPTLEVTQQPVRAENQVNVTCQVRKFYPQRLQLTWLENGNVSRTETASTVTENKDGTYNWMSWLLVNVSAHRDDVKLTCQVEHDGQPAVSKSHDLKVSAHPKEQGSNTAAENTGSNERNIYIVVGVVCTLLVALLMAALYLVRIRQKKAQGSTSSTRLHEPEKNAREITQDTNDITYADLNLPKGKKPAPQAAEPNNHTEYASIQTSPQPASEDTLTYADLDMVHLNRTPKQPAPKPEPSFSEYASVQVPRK
T1 sequence (Q08722 whole entry, looked up): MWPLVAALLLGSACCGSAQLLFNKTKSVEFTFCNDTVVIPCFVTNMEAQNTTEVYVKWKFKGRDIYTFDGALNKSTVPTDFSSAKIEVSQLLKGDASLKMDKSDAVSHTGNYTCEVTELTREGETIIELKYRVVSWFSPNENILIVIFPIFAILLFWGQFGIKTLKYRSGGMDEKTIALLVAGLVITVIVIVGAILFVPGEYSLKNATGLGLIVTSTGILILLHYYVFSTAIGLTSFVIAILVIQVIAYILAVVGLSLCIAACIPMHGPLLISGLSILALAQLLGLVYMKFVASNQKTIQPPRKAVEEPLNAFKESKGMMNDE
N-terminal Xaa-Pro-Lys N-methyltransferase 1 (Homo sapiens), sequence (Q9BV86 whole entry, looked up): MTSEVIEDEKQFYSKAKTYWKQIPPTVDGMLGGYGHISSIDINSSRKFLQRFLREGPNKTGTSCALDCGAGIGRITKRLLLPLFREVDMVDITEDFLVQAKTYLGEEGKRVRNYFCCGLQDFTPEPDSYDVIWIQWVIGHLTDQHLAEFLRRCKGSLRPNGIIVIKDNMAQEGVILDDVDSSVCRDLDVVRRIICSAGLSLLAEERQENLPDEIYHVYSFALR
Parathyroid hormone/parathyroid hormone-related peptide receptor (Homo sapiens), sequence (Q03431 whole entry, looked up): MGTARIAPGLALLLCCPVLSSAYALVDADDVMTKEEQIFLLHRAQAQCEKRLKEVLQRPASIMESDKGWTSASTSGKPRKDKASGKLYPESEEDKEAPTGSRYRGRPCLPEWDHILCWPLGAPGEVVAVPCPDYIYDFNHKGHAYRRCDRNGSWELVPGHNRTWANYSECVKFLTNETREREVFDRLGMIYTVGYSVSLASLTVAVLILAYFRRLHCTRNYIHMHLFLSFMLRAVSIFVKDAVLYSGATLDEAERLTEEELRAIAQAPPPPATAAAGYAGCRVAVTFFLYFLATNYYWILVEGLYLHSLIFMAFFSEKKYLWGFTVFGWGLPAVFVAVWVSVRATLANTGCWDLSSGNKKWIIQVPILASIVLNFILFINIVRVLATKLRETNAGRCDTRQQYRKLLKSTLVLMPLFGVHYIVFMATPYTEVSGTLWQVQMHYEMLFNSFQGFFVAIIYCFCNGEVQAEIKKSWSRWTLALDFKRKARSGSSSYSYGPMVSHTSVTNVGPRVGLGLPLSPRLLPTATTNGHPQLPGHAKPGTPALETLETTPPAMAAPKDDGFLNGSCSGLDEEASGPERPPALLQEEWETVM
Furin (Homo sapiens), sequence (P09958 whole entry, looked up): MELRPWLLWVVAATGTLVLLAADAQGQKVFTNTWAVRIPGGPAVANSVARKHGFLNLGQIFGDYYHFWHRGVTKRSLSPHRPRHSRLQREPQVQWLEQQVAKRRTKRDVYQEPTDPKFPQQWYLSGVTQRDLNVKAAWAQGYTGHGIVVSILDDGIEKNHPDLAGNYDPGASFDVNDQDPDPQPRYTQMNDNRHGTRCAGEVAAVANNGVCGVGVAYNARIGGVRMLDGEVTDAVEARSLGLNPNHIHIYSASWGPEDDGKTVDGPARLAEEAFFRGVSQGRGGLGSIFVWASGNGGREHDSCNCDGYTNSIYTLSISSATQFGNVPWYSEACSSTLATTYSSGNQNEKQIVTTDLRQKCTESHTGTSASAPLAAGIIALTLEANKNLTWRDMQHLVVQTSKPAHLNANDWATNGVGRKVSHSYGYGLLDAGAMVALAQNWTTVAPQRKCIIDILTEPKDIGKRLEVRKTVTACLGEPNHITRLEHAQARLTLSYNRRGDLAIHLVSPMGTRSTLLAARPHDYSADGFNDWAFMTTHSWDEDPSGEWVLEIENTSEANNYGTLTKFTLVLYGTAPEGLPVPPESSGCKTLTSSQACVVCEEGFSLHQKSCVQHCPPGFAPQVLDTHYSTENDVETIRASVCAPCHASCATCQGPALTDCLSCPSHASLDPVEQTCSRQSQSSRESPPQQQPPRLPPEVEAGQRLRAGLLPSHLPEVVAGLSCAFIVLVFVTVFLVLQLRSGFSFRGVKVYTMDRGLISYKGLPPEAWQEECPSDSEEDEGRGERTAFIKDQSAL

CN1CCc2cc(Cl)c(O)cc2[C@@H](c2ccccc2)C1
inactive: Potency [1] | Potency [2] | outcome [3] | Potency [4] | Potency [5] | Potency [6] | Potency [7] | activity, negative = inhibition [8] -3.21%

Cn1c(=O)[nH]c2ncn(C)c2c1=O
inactive: Potency [1] | Potency [2] | outcome [3] | Potency [4] | Potency [5] | Potency [6] | Potency [7] | activity, negative = inhibition [8] -3.98%

CN(C)CCCc1cc(C(=O)Nc2ccc(-c3ccncc3)cc2)ccc1O
inactive: Potency [1] | Potency [2] | outcome [3] | Potency [4] | Potency [5] | Potency [6] | activity, negative = inhibition [8] -5.29%

C[C@@]1(C2CCCC2)Cc2cc(OCC(=O)O)c(Cl)c(Cl)c2C1=O
inactive: Potency [1] | Potency [2] | outcome [3] | Potency [4] | Potency [5] | Potency [6] | Potency [7] | activity, negative = inhibition [8] -5.03%

CCN(CC)CCOC(=O)c1cc(Cl)c(N)cc1OC
inactive: Potency [1] | Potency [2] | outcome [3] | Potency [4] | Potency [5] | Potency [6] | Potency [7] | activity, negative = inhibition [8] -9.27%

CC(C)[C@H](NC(=O)OCc1ccccc1)C(=O)N[C@H](C=O)Cc1ccccc1 (Cbz-Val-Phe-aldehyde)
inactive: Potency [1] | Potency [2] | outcome [3] | Potency [4] | Potency [5] | Potency [6] | Potency [7] | activity, negative = inhibition [8] 6.73%

O=C(O)C1=CCCN(CCON=C(c2ccccc2)c2ccccc2)C1
inactive: Potency [1] | Potency [2] | outcome [3] | Potency [4] | Potency [5] | Potency [6] | Potency [7] | activity, negative = inhibition [8] 1.04%

CC(/C=C/c1cccc(Oc2ccc(F)cc2)c1)N(O)C(N)=O (stereo unspecified)
inactive: Potency [1] | Potency [2] | outcome [3] | Potency [4] | Potency [5] | Potency [6] | Potency [7] | activity, negative = inhibition [8] -9.88%

CSc1nc(N)c2ncn([C@@H]3O[C@H](COP(=O)(O)OP(=O)(O)O)C(O)[C@H]3O)c2n1 (stereo partly specified)
inactive: Potency [1] | Potency [2] | outcome [3] | Potency [4] | Potency [5] | Potency [6] | activity, negative = inhibition [8] -13.8%

COc1cc(N)c(Cl)cc1C(=O)OCCN1CCCCC1
inactive: Potency [1] | Potency [2] | outcome [3] | Potency [4] | Potency [5] | Potency [6] | activity, negative = inhibition [8] -18.2%

C[C@H]1CC2C3CCC4=CC(=O)C=C[C@]4(C)[C@@]3(Cl)[C@@H](O)C[C@]2(C)[C@@]1(O)C(=O)CO (stereo partly specified)
inactive: Potency [1] | Potency [2] | outcome [3] | Potency [4] | Potency [5] | Potency [6] | activity, negative = inhibition [8] -1.11%

N=C(N)c1ccc(N)cc1
inactive: Potency [1] | Potency [2] | outcome [3] | Potency [4] | Potency [5] | Potency [6] | activity, negative = inhibition [8] -6.1%

Nc1nc2c(cnn2CCc2ccccc2)c2nc(-c3ccco3)nn12
inactive: Potency [1] | Potency [2] | outcome [3] | Potency [4] | Potency [5] | Potency [7]
active: Potency [6] 23.8 µM

C#CCn1c(=O)c2c(ncn2C)n(C)c1=O
inactive: Potency [1] | Potency [2] | outcome [3] | Potency [4] | Potency [5] | Potency [6] | Potency [7] | activity, negative = inhibition [8] -2.26%

CC1CCN=C(N)S1 (stereo unspecified)
inactive: Potency [1] | Potency [2] | outcome [3] | Potency [4] | Potency [5] | Potency [6] | activity, negative = inhibition [8] -2.36%

O=c1ccc2c(OCCCCc3ccccc3)c3ccoc3cc2o1
active: Potency [6] 26.7 µM
inactive: Potency [1] | Potency [2] | outcome [3] | Potency [4] | Potency [5]

COc1cc(CNC(=O)CCCCCCC(C)C)ccc1O
inactive: Potency [1] | Potency [2] | outcome [3] | Potency [4] | Potency [5] | activity, negative = inhibition [8] -17%

NC(C(=O)N[C@@H]1C(=O)N2C(C(=O)O)=C(Cl)CS[C@H]12)c1ccccc1 (stereo partly specified)
inactive: Potency [1] | Potency [2] | outcome [3] | Potency [4] | Potency [9]

NCCNS(=O)(=O)c1cccc2c(Cl)cccc12
inactive: Potency [1] | Potency [2] | outcome [3] | Potency [4] | Potency [5] | Potency [6] | Potency [7] | activity, negative = inhibition [8] -9.52%

O=C1OC(=O)C2C3CCC(O3)C12 (stereo unspecified)
inactive: Potency [1] | Potency [2] | outcome [3] | Potency [4] | Potency [5] | Potency [6] | activity, negative = inhibition [8] 3.88%

O=C1C2C=CC=CC2=NC(=S)N1CCN1CCC(=C(c2ccc(F)cc2)c2ccc(F)cc2)CC1 (stereo unspecified)
inactive: Potency [1] | Potency [2] | outcome [3] | Potency [4] | Potency [5] | activity, negative = inhibition [8] -6.14%

CC(=O)O[C@H]1Cc2ccccc2N(C(N)=O)c2ccccc21
inactive: Potency [1] | Potency [2] | outcome [3] | Potency [4] | Potency [5] | Potency [6] | activity, negative = inhibition [8] -5.85%

CCCC(=O)NCCc1c2n(c3ccc(OC)cc13)CCCc1ccccc1-2
active: Potency [6] 26.7 µM
inactive: Potency [1] | Potency [2] | outcome [3] | Potency [4] | Potency [5]

COc1ccc(CCN(C)CCc2ccc(OC)c(OC)c2)cc1OC
inactive: Potency [1] | Potency [2] | outcome [3] | Potency [4] | Potency [9] | Potency [6] | Potency [7] | activity, negative = inhibition [8] 3.09%

COC(=O)C(C)(N)Cc1ccc(O)cc1 (stereo unspecified)
inactive: Potency [1] | Potency [2] | outcome [3] | Potency [4] | Potency [9] | Potency [6] | activity, negative = inhibition [8] -17.5%

COc1cc2c(CCNC(C)=O)c[nH]c2cc1O
inactive: Potency [1] | Potency [2] | Potency [4] | Potency [5] | Potency [9] | Potency [10] | Potency [11] | Potency [12] | Potency [13] | outcome [14]
active: Potency (Furin (Homo sapiens)) 27.1 µM | Potency [6] 26.7 µM

— PubChem BioAssay (NCATS)
